# Experimental data taken from paper PMC5540273 (PLoS ONE, 2017).
# Like-named read-outs stand apart in the source and are kept apart here.
# Key:
# FYN = settings: concentration: 1 μM, replicates: in singlicate; n = 1
# GAK = settings: concentration: 1 μM, replicates: in singlicate; n = 1
# GCN2(Kin.Dom.2,S808G) = test system: T1, GCN2(Kin.Dom.2,S808G); settings: concentration: 1 μM, replicates: in singlicate; n = 1
# T1 construct: gene EIF2AK4
# GRK1 = settings: concentration: 1 μM, replicates: in singlicate; n = 1
# GRK2 = test system: T2, GRK2; settings: concentration: 1 μM, replicates: in singlicate; n = 1
# T2 construct: gene ADRBK1
# GRK3 = test system: T3, GRK3; settings: concentration: 1 μM, replicates: in singlicate; n = 1
# T3 construct: gene ADRBK2
# GRK4 = settings: concentration: 1 μM, replicates: in singlicate; n = 1
# GRK7 = settings: concentration: 1 μM, replicates: in singlicate; n = 1
# GSK3A = settings: concentration: 1 μM, replicates: in singlicate; n = 1
# GSK3B = settings: n = 1
# HASPIN = test system: T4, HASPIN; settings: concentration: 1 μM, replicates: in singlicate; n = 1
# T4 construct: gene GSG2
# HCK = settings: concentration: 1 μM, replicates: in singlicate; n = 1
# HIPK1 = settings: concentration: 1 μM, replicates: in singlicate; n = 1
# HIPK2 = settings: concentration: 1 μM, replicates: in singlicate; n = 1
# HIPK3 = settings: concentration: 1 μM, replicates: in singlicate; n = 1
# HIPK4 = settings: concentration: 1 μM, replicates: in singlicate; n = 1
# HPK1 = settings: concentration: 1 μM, replicates: in singlicate; n = 1
# HUNK = settings: concentration: 1 μM, replicates: in singlicate; n = 1
# ICK = settings: concentration: 1 μM, replicates: in singlicate; n = 1
# IGF1R = settings: concentration: 1 μM, replicates: in singlicate; n = 1
# [1] = concentration: 1 μM, replicates: in singlicate
# 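Note: KINOMEscan kinase panel screen.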
smiles,measurement,setting,value
Nc1n[nH]c2cnc(-c3ccccc3)cc12 [SB-642124],%Inh,FYN,25%
same,%Inh,GAK,13%
same,%Inh,"GCN2(Kin.Dom.2,S808G)",11%
same,%Inh,GRK1,0%
same,%Inh,GRK2,0%
same,%Inh,GRK3,42%
same,%Inh,GRK4,10%
same,%Inh,GRK7,0%
same,%Inh,GSK3A,40%
same,%Inh,GSK3B; 1 µM,25%
same,%Inh,HASPIN,68%
same,%Inh,HCK,0%
same,%Inh,HIPK1,64%
same,%Inh,HIPK2,78%
same,%Inh,HIPK3,88%
same,%Inh,HIPK4,7%
same,%Inh,HPK1,58%
same,%Inh,HUNK,0%
same,%Inh,ICK,26%
same,%Inh,IGF1R,0%
CN(c1ccc(NC(=O)Nc2cc(C(F)(F)F)ccc2F)cc1)c1ccnc(Nc2ccc(S(N)(=O)=O)cc2)n1 [GW809893],%Inh,FYN,83%
same,%Inh,GAK,0%
same,%Inh,"GCN2(Kin.Dom.2,S808G)",0%
same,%Inh,GRK1,17%
same,%Inh,GRK2,13%
same,%Inh,GRK3,0%
same,%Inh,GRK4,25%
same,%Inh,GRK7,6%
same,%Inh,GSK3A,68%
same,%Inh,GSK3B; [1],12%
same,%Inh,HASPIN,2%
same,%Inh,HCK,98.3%
same,%Inh,HIPK1,59%
same,%Inh,HIPK2,64%
same,%Inh,HIPK3,84%
same,%Inh,HIPK4,99.1%
same,%Inh,HPK1,99.4%
same,%Inh,HUNK,15%
same,%Inh,ICK,21%
same,%Inh,IGF1R,0%
Cc1ccc(C)c(NC(=O)NC2CCN(c3ccnc(Nc4ccc(F)cc4)n3)C2)c1 (stereo not shown) [GSK1379720],%Inh,FYN,27%
same,%Inh,GAK,0%
same,%Inh,"GCN2(Kin.Dom.2,S808G)",0%
same,%Inh,GRK1,0%
same,%Inh,GRK2,0%
same,%Inh,GRK3,60%
same,%Inh,GRK4,7%
same,%Inh,GRK7,0%
same,%Inh,GSK3A,0%
same,%Inh,GSK3B; [1],0%
same,%Inh,HASPIN,44%
same,%Inh,HCK,0%
same,%Inh,HIPK1,0%
same,%Inh,HIPK2,10%
same,%Inh,HIPK3,0%
same,%Inh,HIPK4,0%
same,%Inh,HPK1,45%
same,%Inh,HUNK,0%
same,%Inh,ICK,0%
same,%Inh,IGF1R,25%
Nc1ncc(-c2cccnc2)c2scc(-c3ccc4c(c3)CCN4C(=O)Cc3ccccc3)c12 [GSK683281],%Inh,FYN,32%
same,%Inh,GAK,23%
same,%Inh,"GCN2(Kin.Dom.2,S808G)",75%
same,%Inh,GRK1,0%
same,%Inh,GRK2,0%
same,%Inh,GRK3,0%
same,%Inh,GRK4,22%
same,%Inh,GRK7,0%
same,%Inh,GSK3A,24%
same,%Inh,GSK3B; [1],29%
same,%Inh,HASPIN,0%
same,%Inh,HCK,25%
same,%Inh,HIPK1,20%
same,%Inh,HIPK2,0%
same,%Inh,HIPK3,35%
same,%Inh,HIPK4,0%
same,%Inh,HPK1,63%
same,%Inh,HUNK,34%
same,%Inh,ICK,8%
same,%Inh,IGF1R,0%
O=C(O)C(F)(F)F.O=C(O)C(F)(F)F.O=c1[nH]ccc2nc(N[C@@H]3CCCNC3)nc(Nc3ccc(S(=O)(=O)N4CCOCC4)cc3)c12 [GSK2177277],%Inh,FYN,61%
same,%Inh,GAK,97.4%
same,%Inh,"GCN2(Kin.Dom.2,S808G)",100%
same,%Inh,GRK1,96.6%
same,%Inh,GRK2,72%
same,%Inh,GRK3,88%
same,%Inh,GRK4,92.2%
same,%Inh,GRK7,96%
same,%Inh,GSK3A,99.3%
same,%Inh,GSK3B; [1],98.2%
same,%Inh,HASPIN,81%
same,%Inh,HCK,92.6%
same,%Inh,HIPK1,83%
same,%Inh,HIPK2,92.9%
same,%Inh,HIPK3,97.2%
same,%Inh,HIPK4,54%
same,%Inh,HPK1,98.2%
same,%Inh,HUNK,0%
same,%Inh,ICK,88%
same,%Inh,IGF1R,90.8%
COc1cccc(C(=O)Nc2cccc(Oc3ccc4nc(NC(=O)C5CC5)cn4n3)c2)c1,%Inh,FYN,84%
same,%Inh,GAK,33%
same,%Inh,"GCN2(Kin.Dom.2,S808G)",22%
same,%Inh,GRK1,17%
same,%Inh,GRK2,0%
same,%Inh,GRK3,0%
same,%Inh,GRK4,0%
same,%Inh,GRK7,0%
same,%Inh,GSK3A,8%
same,%Inh,GSK3B; [1],10%
same,%Inh,HASPIN,0%
same,%Inh,HCK,98.1%
same,%Inh,HIPK1,37%
same,%Inh,HIPK2,0%
same,%Inh,HIPK3,0%
same,%Inh,HIPK4,15%
same,%Inh,HPK1,42%
same,%Inh,HUNK,12%
same,%Inh,ICK,0%
same,%Inh,IGF1R,0%
CC(=O)N1CCN(c2ccc(Nc3nccc(-c4sc(C(C)C)nc4-c4cccc(NS(=O)(=O)c5cccc(Cl)c5)c4)n3)cn2)CC1 [GSK1660437],%Inh,FYN,73%
same,%Inh,GAK,90.9%
same,%Inh,"GCN2(Kin.Dom.2,S808G)",100%
same,%Inh,GRK1,0%
same,%Inh,GRK2,12%
same,%Inh,GRK3,0%
same,%Inh,GRK4,30%
same,%Inh,GRK7,0%
same,%Inh,GSK3A,12%
same,%Inh,GSK3B; [1],10%
same,%Inh,HASPIN,0%
same,%Inh,HCK,83%
same,%Inh,HIPK1,40%
same,%Inh,HIPK2,5%
same,%Inh,HIPK3,35%
same,%Inh,HIPK4,82%
same,%Inh,HPK1,36%
same,%Inh,HUNK,0%
same,%Inh,ICK,0%
same,%Inh,IGF1R,0%
CSc1cccc2c(-c3ccncn3)c(-c3ccc(F)cc3)nn12 [GW514786],%Inh,FYN,17%
same,%Inh,GAK,76%
same,%Inh,"GCN2(Kin.Dom.2,S808G)",0%
same,%Inh,GRK1,6%
same,%Inh,GRK2,7%
same,%Inh,GRK3,35%
same,%Inh,GRK4,100%
same,%Inh,GRK7,0%
same,%Inh,GSK3A,5%
same,%Inh,GSK3B; [1],9%
same,%Inh,HASPIN,17%
same,%Inh,HCK,0%
same,%Inh,HIPK1,9%
same,%Inh,HIPK2,0%
same,%Inh,HIPK3,10%
same,%Inh,HIPK4,32%
same,%Inh,HPK1,21%
same,%Inh,HUNK,8%
same,%Inh,ICK,0%
same,%Inh,IGF1R,19%
